Read-out in test [1]: Interleukin-1 alpha (IL1a), IL1A (gene 3552)
Kind of test: BSK_LPS_IL1a: BioMAP Diversity Plus: LPS Assay for Interleukin-1 alpha (IL1a) Biomarker Activity (AID 2283080). As to conditions: primary human HUVEC with PBMC; actives raise or lower the signal. A digest of the protocol: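 ELISA read-out of IL-1 alpha from a human primary vascular co-culture (endothelium plus PBMC) under LPS, sampled 24 hours post-dosing. Activity was fitted in both directions relative to DMSO controls.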

Read-out in test [2]: Monocyte Chemoattractant Protein-1 (MCP1), CCL2 (gene 6347)
Kind of test: BSK_LPS_MCP1: BioMAP Diversity Plus: LPS Assay for Monocyte Chemoattractant Protein-1 (MCP1) Biomarker Activity (AID 2283081).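 On AC50: secreted MCP-1 protein quantified by ELISA in culture supernatant.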 As to conditions: primary human HUVEC with PBMC; actives raise or lower the signal. A digest of the protocol:
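Human endothelial–PBMC co-cultures were dosed with chemical, then LPS-driven MCP-1 levels were quantified by ELISA at 24 h. Activity in either direction was fitted versus DMSO negative control.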

Test [3] is described as follows: BSK_LPS_PGE2: BioMAP Diversity Plus: LPS Assay for Prostaglandin E2 (PGE2) Biomarker Activity (AID 2283082).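 On AC50: secreted prostaglandin E2 measured by ELISA in LPS-stimulated co-culture.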 To be noted: primary human HUVEC with PBMC; actives raise or lower the signal. The method in brief: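 Primary human endothelial cells and blood mononuclear cells, co-cultured with LPS, receive test chemical; PGE2 ELISA follows at 24 h, with SRB-stained parallel cultures flagging cytotoxicity.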

Read-out in test [4]: Macrophage colony-stimulating factor (MCSF), CSF1 (gene 1435)
Briefly: BSK_LPS_MCSF: BioMAP Diversity Plus: LPS Assay for Macrophage colony-stimulating factor (MCSF) Biomarker Activity (AID 2283083). As to conditions: primary human HUVEC with PBMC; actives raise or lower the signal. A digest of the protocol:
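ELISA readout of M-CSF after 24 h compound exposure in a human endothelial/PBMC co-culture. Activity, in either direction, is fitted relative to DMSO vehicle.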

Read-out in test [5]: Tissue Factor, F3 (gene 2152)
Briefly: BSK_LPS_TissueFactor: BioMAP Diversity Plus: LPS Assay for Tissue Factor Biomarker Activity (AID 2283084). To be noted: primary human HUVEC with PBMC; actives raise or lower the signal. The method in brief:
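ELISA signal for cell-surface Tissue Factor (CD142) was read 24 h after compound dosing of an LPS-stimulated human endothelial–PBMC primary co-culture. Gain or loss of signal was scored relative to DMSO.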

Read-out in test [6]: Tumor necrosis factor (Homo sapiens) (UniProt P01375)
Kind of test: BSK_LPS_TNFa: BioMAP Diversity Plus: LPS Assay for Tumour Necrosis Factor alpha (TNFa) Biomarker Activity (AID 2283085). To be noted: primary human HUVEC with PBMC; actives raise or lower the signal. The method in brief:
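ELISA-based TNFa endpoint in a human endothelial–PBMC co-culture sampled 24 h post-exposure. Curves were fitted in both directions using DMSO as baseline of activity.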

Read-out in a further test: CD38, CD38 (gene 952)
Briefly: BSK_SAg_CD38: BioMAP Diversity Plus: SAg Assay for CD38 Biomarker Activity (AID 2283087). As to conditions: primary human HUVEC with PBMC; actives raise or lower the signal. The method in brief: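 Measures CD38 on a human endothelial/PBMC co-culture driven by SEB and TSST-1, 24 h after compound exposure, using ELISA with fluorescence detection; DMSO defines baseline for bidirectional curve fitting.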

Read-out in another test: CD40, CD40 (gene 958)
Briefly: BSK_SAg_CD40: BioMAP Diversity Plus: SAg Assay for CD40 Biomarker Activity (AID 2283088). To be noted: primary human HUVEC with PBMC; actives raise or lower the signal. The method in brief: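 Compounds were dosed onto a human primary endothelial–PBMC co-culture, and after 24 h CD40 was quantified by ELISA using a fluorescence signal. Activity in either direction was fitted relative to DMSO.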

Read-out in another test: CD69, CD69 (gene 969)
Briefly: BSK_SAg_CD69: BioMAP Diversity Plus: SAg Assay for CD69 Biomarker Activity (AID 2283089).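 On AC50: cell surface CD69 protein quantified by ELISA with fluorescence detection.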 To be noted: primary human HUVEC with PBMC; actives raise or lower the signal. A digest of the protocol: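 Endothelial/PBMC co-culture; chemical added; 24 h incubation; CD69 ELISA with fluorescence detection; bidirectional fit vs DMSO.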

Read-out in test [7]: Monocyte Chemoattractant Protein-1 (MCP1), CCL2 (gene 6347)
Kind of test: BSK_SAg_MCP1: BioMAP Diversity Plus: SAg Assay for Monocyte Chemoattractant Protein-1 (MCP1) Biomarker Activity (AID 2283090). To be noted: primary human HUVEC with PBMC; actives raise or lower the signal. The method in brief:
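Values derive from bidirectional fitting of ELISA-measured MCP1 against DMSO controls. Readings were taken 24 h after dosing human vascular endothelial cells co-cultured with peripheral blood mononuclear cells under superantigen stimulation.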

Read-out in test [8]: E-selectin (Homo sapiens) (UniProt P16581)
Briefly: BSK_SAg_Eselectin: BioMAP Diversity Plus: SAg Assay for Eselectin Biomarker Activity (AID 2283091). To be noted: primary human HUVEC with PBMC; actives raise or lower the signal. A digest of the protocol: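 Co-culture: HUVEC + PBMC. Dose compound; 24 h. ELISA for E-selectin. Bidirectional fit vs DMSO.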

Read-out in test [9]: Monokine induced gamma interferon (MIG), CXCL9 (gene 4283)
Kind of test: BSK_SAg_MIG: BioMAP Diversity Plus: SAg Assay for Monokine induced gamma interferon (MIG) Biomarker Activity (AID 2283092). To be noted: primary human HUVEC with PBMC; actives raise or lower the signal. A digest of the protocol:
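Measures CXCL9 protein by ELISA in a human vascular primary-cell co-culture (umbilical vein endothelium with PBMC) 24 h after chemical addition. Activity is scored up or down from the DMSO control.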

The nature of test [10]: BSK_SAg_PBMCCytotoxicity: PBMC Cytotoxicity Assessment in the BioMAP Diversity Plus: SAg Assay (AID 2283093).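 Further: PBMC viability measured as Alamar Blue reduction fluorescence at 546/580 nm; fitted both ways against DMSO so a hit may be loss or gain of signal.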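 On AC50: PBMC superantigen activated with SEB plus TSST-1 one hour after compound addition.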 As to conditions: primary human HUVEC with PBMC. A digest of the protocol:
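Alamar Blue reduction (6 h, 546/580 nm) reports PBMC cytotoxicity after 90 h superantigen activation (SEB, TSST-1; 20 ng/mL final each) with 1 h compound pre-treatment. Gain or loss of signal fitted versus DMSO.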

Read-out in test [11]: Interleukin-8 (IL8), CXCL8 (gene 3576)
Briefly: BSK_SAg_IL8: BioMAP Diversity Plus: SAg Assay for Interleukin-8 (IL8) Biomarker Activity (AID 2283094). As to conditions: primary human HUVEC with PBMC; actives raise or lower the signal. A digest of the protocol:
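Primary human endothelial cells with PBMC, exposed 24 h; IL-8 determined by ELISA, analysed bidirectionally relative to DMSO.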

Test [12] is described as follows: BSK_SAg_Proliferation: Cell Proliferation Assessment in the BioMAP Diversity Plus: SAg Assay (AID 2283095).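 Further: relative cell number as total protein by SRB absorbance in sub-confluent culture.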 To be noted: primary human HUVEC with PBMC. A digest of the protocol:
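A human primary co-culture of umbilical vein endothelium and blood mononuclear cells receives compound; relative cell number is quantified at 96 h by SRB staining and 560 nm absorbance, with DMSO-referenced bidirectional curve fitting.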

Test [13] is described as follows: BSK_SAg_SRB: Viability Assessment in the BioMAP Diversity Plus: SAg Assay (AID 2283096).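 Further: cells read one day after compound addition; hits may be either gain or loss of signal compared with DMSO.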 To be noted: primary human HUVEC with PBMC. The method in brief:
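This overt-cytotoxicity endpoint quantifies protein in human endothelial/PBMC co-cultures at 24 h using SRB absorbance (560 nm) after trichloroacetic acid fixation. Values reflect signal change from the DMSO negative control, fitted bidirectionally.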

Read-out in test [14]: Vascular cell adhesion molecule 1 (VCAM1), VCAM1 (gene 7412)
Kind of test: BSK_LPS_VCAM1: BioMAP Diversity Plus: LPS Assay for Vascular cell adhesion molecule 1 (VCAM1) Biomarker Activity (AID 2283086). To be noted: primary human HUVEC with PBMC; actives raise or lower the signal. A digest of the protocol:
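Measured by ELISA: VCAM-1 in LPS-activated HUVEC/PBMC co-cultures 24 h after treatment. Values reflect bidirectional fitting with DMSO as baseline.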

Molecules are shown by their SMILES. Several values for one entry are separate records, joined by “and”; a condition that tells them apart may be missing. Equal entries are not always repeated. More than one record can exist for a structure, and the calls need not agree. Activity calls are given as the source filed them. How the source made its calls: active means hit-call score of the fitted dose curve at least 0.9, where 1 is the maximum; inactive means score below 0.9.

Chain of E-selectin (Homo sapiens) (P16581 whole entry, looked up): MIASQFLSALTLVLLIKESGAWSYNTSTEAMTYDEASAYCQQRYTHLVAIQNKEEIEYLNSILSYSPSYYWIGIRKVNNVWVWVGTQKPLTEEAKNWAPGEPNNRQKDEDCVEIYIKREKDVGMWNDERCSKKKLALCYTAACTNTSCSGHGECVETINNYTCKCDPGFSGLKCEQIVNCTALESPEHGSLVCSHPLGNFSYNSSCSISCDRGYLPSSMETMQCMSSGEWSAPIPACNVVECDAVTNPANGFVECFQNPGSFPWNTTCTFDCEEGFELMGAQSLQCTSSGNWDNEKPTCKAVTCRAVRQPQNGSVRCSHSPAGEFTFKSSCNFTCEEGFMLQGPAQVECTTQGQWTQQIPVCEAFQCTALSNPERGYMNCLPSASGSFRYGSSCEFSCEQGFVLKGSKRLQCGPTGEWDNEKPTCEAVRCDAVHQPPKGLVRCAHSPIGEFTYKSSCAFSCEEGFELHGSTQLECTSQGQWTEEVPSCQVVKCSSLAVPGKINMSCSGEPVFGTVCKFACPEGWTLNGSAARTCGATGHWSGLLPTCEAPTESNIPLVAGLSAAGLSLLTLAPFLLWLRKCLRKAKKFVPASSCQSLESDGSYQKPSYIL
Chain of Tumor necrosis factor (Homo sapiens) (P01375 whole entry, looked up): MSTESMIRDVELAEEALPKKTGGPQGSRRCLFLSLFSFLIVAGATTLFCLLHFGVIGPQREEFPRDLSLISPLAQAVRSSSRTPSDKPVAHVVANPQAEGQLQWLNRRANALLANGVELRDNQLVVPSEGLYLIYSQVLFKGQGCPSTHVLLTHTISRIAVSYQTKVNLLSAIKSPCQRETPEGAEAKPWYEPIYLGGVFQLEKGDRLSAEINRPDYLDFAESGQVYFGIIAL

In the case of `O=C1NS(=O)(=O)c2ccccc21`, the result in test [1], in test [2], in test [3], in test [4], in [5] and in test [6] was inactive. Also, the outcome is “inactive” with CD38, CD38 (gene 952); “inactive” in the test with CD40, CD40 (gene 958); “inactive” with CD69, CD69 (gene 969); “inactive” in test [7]; “inactive” in test [8]; “inactive” in test [9]. The result in test [10], in [11], in test [12] and in [13] was inactive.
In the case of `COc1cccc(O)c1`, the outcome in test [2], in test [3], in [4], in [5], in test [6] and in [14] was inactive. Further, the outcome with CD38, CD38 (gene 952) was “inactive”; in the test with CD40, CD40 (gene 958) it was “inactive”; in the test with CD69, CD69 (gene 969), “inactive”; in test [7], “inactive”; in test [8] it was “inactive”; in [9], “inactive”. Further, the result in test [10], in [11], in [12] and in [13] was inactive.
Take `CCCCCCCCCCCCCCC`: the outcome is “inactive” in test [2]; “inactive” in [3]; “inactive” in test [4]; “inactive” in test [5]; “inactive” in [6]; “inactive” with CD38, CD38 (gene 952). The outcome in the test with CD40, CD40 (gene 958) was “inactive”; with CD69, CD69 (gene 969), “inactive”; in test [7], “inactive”; in [8] it was “inactive”; in test [9], “inactive”; in test [10] it was “inactive”. Also, the result in [11], in test [12] and in test [13] was inactive.
With `CC(C)(C)c1ccc(O)c(O)c1`, the AC50 – broadly, the concentration at which the activity in the assay is half-maximal – in test [1] is 29.3 µM (active); in [2], 29.1 µM (active); in test [4], 29.2 µM (active); in test [5], 20 µM (active); in [14], 24 µM (active); with CD38, CD38 (gene 952), 28.5 µM (active). In addition, the concentration at half-maximal activity (AC50) is 27.3 µM (active) with CD40, CD40 (gene 958); 20 µM (active) in the test with CD69, CD69 (gene 969); 30.6 µM (active) in test [7]; 19.2 µM (active) in [8]; 34.8 µM (active) in test [9]; 3.06 µM (active) in [10]. Further, the AC50 was 20 µM (active) in test [11], 2.68 µM (active) in test [12] and 29.1 µM (active) in test [13]. Also, in test [3], the outcome was inactive.
Consider `Oc1c(Cl)cc(Cl)cc1Sc1cc(Cl)cc(Cl)c1O`, for which the AC50 in test [1] is 35.4 µM (active) and 35.6 µM (active); in test [2], 31.4 µM (active) and 30.1 µM (active); in [3], 20 µM (active); in test [4], 26.3 µM (active); in test [5] it was 34 µM (active) and 33.6 µM (active); with CD38, CD38 (gene 952), 9.47 µM (active) and 9.95 µM (active). Also, the AC50 with CD40, CD40 (gene 958) was 13.8 µM (active) and 9.99 µM (active); with CD69, CD69 (gene 969) it was 13.2 µM (active) and 16.2 µM (active); in test [7], 8.87 µM (active) and 5.21 µM (active); in [8], 8.08 µM (active) and 7.11 µM (active); in test [9] it was 12.4 µM (active) and 12 µM (active); in test [10], 29.1 µM (active) and 30 µM (active). The AC50 in test [11] was 4.54 µM (active) and 5.28 µM (active); in [12], 5.29 µM (active) and 5.92 µM (active); in test [13] it was 23.8 µM (active) and 17.2 µM (active). Besides, the outcome in test [3] was inactive.
With `O=S(=O)(O)C(F)(F)C(F)(F)C(F)(F)C(F)(F)C(F)(F)C(F)(F)C(F)(F)C(F)(F)C(F)(F)C(F)(F)F`, the AC50 in test [2] is 6.6 µM (active); in [5] it was 13.3 µM (active); with CD40, CD40 (gene 958), 13.3 µM (active) and 7.42 µM (active); in test [7], 8.67 µM (active); in test [8], 7.15 µM (active); in test [13], 13.2 µM (active). The outcome in test [2] was “inactive”; in test [3], “inactive”; in test [4], “inactive”; in test [5], “inactive”; with CD38, CD38 (gene 952), “inactive”; with CD69, CD69 (gene 969) it was “inactive”. The result in [7], in test [8], in test [9], in test [10], in [11] and in test [12] was inactive. Besides, the outcome in test [13] was inactive.

For the origin of these results see PubChem BioAssay (EPA / NIEHS).
